# Whole data set: some 2,900 compounds, median “NF-kB SEAP reporter activity, fold change vs agonist alone” near 0.99, cut for the highest 2% near 2.6. For the sample, the highest values were picked, then their nearest neighbours and some compounds at random.
# Key:
# RAW-Dual [1] = test: NF-kB SEAP reporter activity, fold change vs agonist alone; cytotoxicity flag (confluency mask): not cytotoxic; higher = enhanced NF-kB activity
# Summary of the method: (§1)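 After 50 nL of library stock was delivered by pin tool to RAW-Dual macrophages (50,000 cells/well, DMEM, 384-well plates), a PRR agonist was added 1 h later and the plates were kept at 37 °C, 5% CO2. Twenty hours later, IRF was read from supernatant by QuantiLuc luminescence and NF-κB by QuantiBlue absorbance at 620 nm. Reporter activity is stated as fold change over agonist-alone wells. Wells with IncuCyte confluency under 70% of agonist controls in both mask sets were counted as cytotoxic.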
# RAW-Dual [2] = test: NF-kB SEAP reporter activity, fold change vs agonist alone; higher = enhanced NF-kB activity
# Summary of the method: as §1
# RAW-Dual [3] = test: NF-kB SEAP reporter activity, fold change vs agonist alone; cytotoxicity flag (confluency mask): cytotoxic (confluency <70% of control); higher = enhanced NF-kB activity
# Summary of the method: as §1
# [4] = agonist: ODN 1826 (TLR9) 0.5 ug/mL
# [5] = agonist: Pam2CSK4 (TLR2/6) 0.1 ug/mL
# [6] = agonist: Pam3CSK4 (TLR2/1) 0.1 ug/mL
# [7] = library stock concentration (final ~1000-fold dilution): 10 mM, cytotoxicity flag (confluency mask): not cytotoxic, agonist: Imiquimod (TLR7) […]
# [8] = library stock concentration (final ~1000-fold dilution): 10 mM, cytotoxicity flag (confluency mask): not cytotoxic, agonist: MPLA (TLR4) […]
# [9] = library stock concentration (final ~1000-fold dilution): 2 mM, cytotoxicity flag (confluency mask): not cytotoxic, agonist: Imiquimod (TLR7) […]
# [10] = library stock concentration (final ~1000-fold dilution): 2 mM, cytotoxicity flag (confluency mask): not cytotoxic, agonist: MPLA (TLR4) […]
# [11] = library stock concentration (final ~1000-fold dilution): 10 mM, cytotoxicity flag (confluency mask): cytotoxic (confluency <70% of control), agonist: Imiquimod (TLR7) […]
# [12] = library stock concentration (final ~1000-fold dilution): 10 mM, cytotoxicity flag (confluency mask): cytotoxic (confluency <70% of control), agonist: MPLA (TLR4) […]
compound,measurement,setting,value
C=CC(=O)Nc1cccc(Nc2nc(Nc3ccc(OCCOC)cc3)ncc2F)c1 (library stock concentration (final ~1000-fold dilution): 10 mM),NF-kB SEAP reporter activity,RAW-Dual [1]; agonist: LPS (TLR4) 0.1 ug/mL,1.12
same,NF-kB SEAP reporter activity,RAW-Dual [1]; [4],0.8
same,NF-kB SEAP reporter activity,RAW-Dual [1]; [5],0.545
same,NF-kB SEAP reporter activity,RAW-Dual [1]; [6],0.672
Cc1cnc(Nc2ccc(N3CCN(C)CC3)cc2)nc1Nc1cccc(S(=O)(=O)NC(C)(C)C)c1 (library stock concentration (final ~1000-fold dilution): 10 mM),NF-kB SEAP reporter activity,RAW-Dual [1]; agonist: LPS (TLR4) 0.1 ug/mL,7
same,NF-kB SEAP reporter activity,RAW-Dual [1]; [4],0.913
same,NF-kB SEAP reporter activity,RAW-Dual [1]; [5],2.15
same,NF-kB SEAP reporter activity,RAW-Dual [1]; [6],0.84
C=CC(=O)Nc1cccc(Nc2nc(Nc3ccc(OCCOC)cc3)ncc2F)c1,NF-kB SEAP reporter activity,RAW-Dual [2]; [7],1.11
same,NF-kB SEAP reporter activity,RAW-Dual [2]; [8],1.69
c1ccc(C(c2ccccc2)N2CCN(Cc3ccc4c(c3)OCO4)CC2)cc1,NF-kB SEAP reporter activity,RAW-Dual [2]; [7],1.19
same,NF-kB SEAP reporter activity,RAW-Dual [2]; [8],0.686
c1ccc(C(c2ccccc2)N2CCN(Cc3ccc4c(c3)OCO4)CC2)cc1 (library stock concentration (final ~1000-fold dilution): 10 mM),NF-kB SEAP reporter activity,RAW-Dual [1]; agonist: LPS (TLR4) 0.1 ug/mL,0.717
same,NF-kB SEAP reporter activity,RAW-Dual [1]; [4],0.728
same,NF-kB SEAP reporter activity,RAW-Dual [1]; [5],1.38
same,NF-kB SEAP reporter activity,RAW-Dual [1]; [6],0.699
O=c1ncnc2[nH][nH]cc1-2,NF-kB SEAP reporter activity,RAW-Dual [2]; [7],0.925
same,NF-kB SEAP reporter activity,RAW-Dual [2]; [8],1.08
O=c1ncnc2[nH][nH]cc1-2 (library stock concentration (final ~1000-fold dilution): 10 mM),NF-kB SEAP reporter activity,RAW-Dual [1]; agonist: LPS (TLR4) 0.1 ug/mL,0.941
same,NF-kB SEAP reporter activity,RAW-Dual [1]; [4],1.03
same,NF-kB SEAP reporter activity,RAW-Dual [1]; [5],1.06
same,NF-kB SEAP reporter activity,RAW-Dual [1]; [6],1.16
C=C(C)C1CCC2(C)CCC3(C)C(CCC4C5(C)CCC(O)C(C)(C)C5CCC43C)C12 (configuration not stated) (library stock concentration (final ~1000-fold dilution): 2 mM),NF-kB SEAP reporter activity,RAW-Dual [1]; agonist: LPS (TLR4) 0.1 ug/mL,1.25
same,NF-kB SEAP reporter activity,RAW-Dual [1]; [4],0.949
same,NF-kB SEAP reporter activity,RAW-Dual [1]; [5],1.06
same,NF-kB SEAP reporter activity,RAW-Dual [1]; [6],0.917
C=C(C)C1CCC2(C)CCC3(C)C(CCC4C5(C)CCC(O)C(C)(C)C5CCC43C)C12 (configuration not stated),NF-kB SEAP reporter activity,RAW-Dual [2]; [9],1
same,NF-kB SEAP reporter activity,RAW-Dual [2]; [10],1.05
CC(C)COCC(CN(Cc1ccccc1)c1ccccc1)N1CCCC1.Cl.O (configuration not stated) (library stock concentration (final ~1000-fold dilution): 10 mM),NF-kB SEAP reporter activity,RAW-Dual [3]; agonist: LPS (TLR4) 0.1 ug/mL,0.71
same,NF-kB SEAP reporter activity,RAW-Dual [3]; [4],1.2
same,NF-kB SEAP reporter activity,RAW-Dual [3]; [5],0.673
same,NF-kB SEAP reporter activity,RAW-Dual [3]; [6],1.09
CC(C)COCC(CN(Cc1ccccc1)c1ccccc1)N1CCCC1.Cl.O (configuration not stated),NF-kB SEAP reporter activity,RAW-Dual [2]; [11],0.745
same,NF-kB SEAP reporter activity,RAW-Dual [2]; [12],1.24
CC(Oc1ccc2[nH]nc(/C=C/c3cnn(CCO)c3)c2c1)c1c(Cl)cncc1Cl (configuration not stated),NF-kB SEAP reporter activity,RAW-Dual [2]; [11],0.251
same,NF-kB SEAP reporter activity,RAW-Dual [2]; [12],0.215
CC(Oc1ccc2[nH]nc(/C=C/c3cnn(CCO)c3)c2c1)c1c(Cl)cncc1Cl (configuration not stated) (library stock concentration (final ~1000-fold dilution): 10 mM),NF-kB SEAP reporter activity,RAW-Dual [3]; agonist: LPS (TLR4) 0.1 ug/mL,0.225
same,NF-kB SEAP reporter activity,RAW-Dual [3]; [4],0.187
same,NF-kB SEAP reporter activity,RAW-Dual [3]; [5],0.0607
same,NF-kB SEAP reporter activity,RAW-Dual [3]; [6],0.139
CC1(c2nc3c(C(N)=O)cccc3[nH]2)CCCN1 (configuration not stated) (library stock concentration (final ~1000-fold dilution): 10 mM),NF-kB SEAP reporter activity,RAW-Dual [1]; agonist: LPS (TLR4) 0.1 ug/mL,1.14
same,NF-kB SEAP reporter activity,RAW-Dual [1]; [4],0.972
same,NF-kB SEAP reporter activity,RAW-Dual [1]; [5],0.955
same,NF-kB SEAP reporter activity,RAW-Dual [1]; [6],0.991
CC1(c2nc3c(C(N)=O)cccc3[nH]2)CCCN1 (configuration not stated),NF-kB SEAP reporter activity,RAW-Dual [2]; [7],1.05
same,NF-kB SEAP reporter activity,RAW-Dual [2]; [8],0.99
C=CC(=O)Nc1cc(Nc2nccc(-n3cc(CN(C)C)c(-c4ccccc4)n3)n2)c(OC)cc1N1CCOCC1 (library stock concentration (final ~1000-fold dilution): 2 mM),NF-kB SEAP reporter activity,RAW-Dual [1]; agonist: LPS (TLR4) 0.1 ug/mL,1.37
same,NF-kB SEAP reporter activity,RAW-Dual [1]; [4],0.945
same,NF-kB SEAP reporter activity,RAW-Dual [1]; [5],0.927
same,NF-kB SEAP reporter activity,RAW-Dual [1]; [6],1.01
C=CC(=O)Nc1cc(Nc2nccc(-n3cc(CN(C)C)c(-c4ccccc4)n3)n2)c(OC)cc1N1CCOCC1,NF-kB SEAP reporter activity,RAW-Dual [2]; [9],1.12
same,NF-kB SEAP reporter activity,RAW-Dual [2]; [10],1.02

# From the supplement of paper PMC10037445
